Data: PubChem BioAssay (NCI)
This is part of a sample that, as a whole, favours compounds with a hit. Of some 83,000 tested, about 20% had one in any assay.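 Values shown are percent growth following 48 h exposure of cells in 96-well plates to a single concentration of compound; below 10 was considered active.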 Values without a mark were called inactive. Activity calls are given as the source filed them.

How the values were obtained:
Experiment in all cases: NCI-60 one-dose screen, 48 h (100 = growth as untreated, 0 = no growth, -100 = all killed)
DU-145 prostate = conditions: 10 µM unless noted
K-562 leukemia = conditions: 10 µM unless noted
MALME-3M melanoma = conditions: 10 µM unless noted
MDA-MB-231 breast = conditions: 10 µM unless noted
RXF 393 renal = conditions: 10 µM unless noted
SF-268 CNS = conditions: 10 µM unless noted
SF-295 CNS = conditions: 10 µM unless noted
SF-539 CNS = conditions: 10 µM unless noted
UACC-257 melanoma = conditions: 10 µM
M14 melanoma = conditions: 10 µM unless noted
HCT-15 colon = conditions: 10 µM unless noted
HT29 colon = conditions: 10 µM unless noted
SNB-19 CNS = conditions: 10 µM unless noted
U251 CNS = conditions: 10 µM unless noted
PC-3 prostate = conditions: 10 µM unless noted
SK-MEL-5 melanoma = conditions: 10 µM unless noted
UACC-62 melanoma = conditions: 10 µM unless noted
LOX IMVI melanoma = conditions: 10 µM unless noted
SK-MEL-28 melanoma = conditions: 10 µM unless noted

Row | SMILES | growth (DU-145 prostate) | growth (K-562 leukemia) | growth (MALME-3M melanoma) | growth (MDA-MB-231 breast) | growth (RXF 393 renal) | growth (SF-268 CNS) | growth (SF-295 CNS) | growth (SF-539 CNS) | growth (UACC-257 melanoma) | growth (M14 melanoma) | growth (HCT-15 colon) | growth (HT29 colon) | growth (SNB-19 CNS) | growth (U251 CNS) | growth (PC-3 prostate) | growth (SK-MEL-5 melanoma) | growth (UACC-62 melanoma) | growth (LOX IMVI melanoma) | growth (SK-MEL-28 melanoma)
1 | Oc1ccc(CSc2nnc(-c3ccc(Cl)cc3)o2)c2cccnc12 | 31.8% | 16.2% | 36.8% | 52.1% | 52.2% | 24.2% | 5.94% (active) | 17% | 18.8% | 9.55% (active) | 14.4% | 102% | 16.5% | 10.5% | 21.4% | 11.1% | 5.12% (active) | 4.17% (active) | 26.6%
2 | Oc1ccccc1-c1nnc(SCc2ccc(O)c3ncccc23)n1-c1ccccc1 | 22.9% | 10.8% | 0.0457% (active) | 28.2% | -9.85% (active) | 14.9% | 1.17% (active) | 7.96% (active) | 1.58% (active) | -28.3% (active) | 17.6% | 14.6% | 16.5% | 11.5% | 20.5% | -60.3% (active) | -8.29% (active) | 3.79% (active) | 14.8%
3 | CC(C)N=C(N/C(N)=N/c1nc2ccccc2s1)NC(C)C | 85.6% | 23.1% | 75.4% | 56.3% | 51.9% | 81.3% | 43.8% | 52.3% | 87.9% | 58% | 62.5% | 31.7% | 48.2% | 57.6% | 64% | 62.5% | 61.4% | 1.73% (active) | 74.6%
4 | Oc1ccccc1-c1nnc(SCc2ccc(O)c3ncccc23)o1 | 29.6% | 19.8% | 30.3% | 60.6% | 29.4% | 34.1% | 15.3% | 37% | 25.2% | 27.4% | 16.3% | 102% | 29.1% | 23.6% | 19.2% | -4.08% (active) | 30.2% | 39.1% | 51.2%
5 | O=C(/C=C1\C=CN(CCCCCCF)c2ccccc21)n1ccc2ccccc21 | 109% | 91.2% | 91.6% | 84.4% | 121% | 99.7% | 94.6% | 99.3% | 103% | 92% | 101% | 98.3% | 97.1% | 98.9% | 84.7% | 94.4% | 76% | 101% | 106%
6 | O=C1[C@H]2Cc3c([nH]c4ccccc34)[C@@H](c3c(Cl)cccc3Cl)N2C(=O)CN1C1CCN(Cc2ccccc2)CC1 | 39.2% | 5.96% (active) | 61.4% | 89.3% | 81.6% | 73.8% | 106% | 93.5% | 105% | 78.1% | 25.5% | 9.36% (active) | 89.6% | 50.1% | 77.8% | 84.6% | 72.5% | -31.2% (active) | 93.1%
7 | O=C(CCCCCCN1CC(=O)N2[C@@H](c3ccccc3)c3[nH]c4ccccc4c3C[C@H]2C1=O)NO | 58.3% | 26.3% | 21.8% | 70.1% | 76.6% | 82.1% | 57.4% | 62.5% | 45.7% | 49.9% | 91.4% | 41.9% | 67.1% | 51.7% | 59.6% | 41.7% | 18.8% | 30.8% | 47%
8 | O=C(CN1C(=O)S/C(=C\c2ccccc2)C1=O)Nc1ccc(C(=O)/C=C/c2cc3ccccc3nc2Cl)cc1 | 91.4% | 51.2% | 91.1% | 90.2% | 109% | 81.8% | 81% | 90.8% | 71.3% | 78.8% | 88.5% | 94.8% | 86.2% | 93.4% | 81.6% | 24.3% | 66.2% | 73.3% | 95.8%
